The panel holds about 83,000 compounds, 20% with a hit somewhere; the sample as a whole holds those more often.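 In brief: 96-well plates, 48 h treatment, single concentration, percent growth endpoint.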 Values without a mark were called inactive. The source made the active and inactive calls. Rule for the calls: active = growth percent below 10; inactive = the rest.

Experiment in all cases: NCI-60 one-dose screen, 48 h (100 = growth as untreated, 0 = no growth, -100 = all killed)
Holding throughout (details): 10 µM unless noted

For experiment [1], the system named is DU-145 prostate.
The test system of experiment [2] is K-562 leukemia.
For experiment [3], the system named is MALME-3M melanoma.
For experiment [4], the system named is MDA-MB-231 breast.
Experiment [5] has as its system RXF 393 renal.
The test system of experiment [6] is SF-268 CNS.
Experiment [7] relates to SF-295 CNS.
For experiment [8], the system named is SF-539 CNS.
Experiment [9] concerns UACC-257 melanoma.
The test system of experiment [10] is M14 melanoma.

On to `CC12CCC3C(=CCc4cc(O)ccc43)C1CCC2=O` (stereo not given), for which the growth was 115% in experiment [1]; 91.5% in experiment [2]; 90.5% in experiment [3]; 102% in experiment [4]; 113% in [5]; 106% in experiment [6]. Further, the growth in experiment [7] was 92%; in [8], 102%; in experiment [9], 113%; in experiment [10], 105%.

Turning to `Cc1sc2nc(NCCc3cccs3)[nH]c(=O)c2c1C`, the growth in [1] was 94.7%; in [2], 82.5%; in [3], 98.7%; in experiment [4], 92.5%; in experiment [5], 78.9%; in experiment [6] it was 95.4%. Moreover, the growth in experiment [7] was 82.8%; in experiment [8], 91.4%; in experiment [9], 72%; in [10] it was 82.9%.

Turning to `O=C(Nc1cccc(Cl)c1)Nc1cccc(Cl)c1`, the growth in [1] was 78.6%; in [2], 19.6%; in [3], 68.1%; in experiment [4] it was 85.3%; in [5], 132%; in experiment [6] it was 88.6%. Further, the growth was 24.8% in experiment [7], 91.4% in experiment [8], 105% in experiment [9] and 75.7% in experiment [10].

As for `COc1cc(Cl)cc(-c2nn(-c3cccc(NC(=O)c4cc(C(F)(F)F)cc(C(F)(F)F)c4)c3)cc2-c2ccncc2)c1`, the growth in experiment [1] is 78.2%; in experiment [2] it was 38%; in experiment [3], 104%; in [4] it was 56.7%; in experiment [5] it was 67.7%; in experiment [6] it was 89.2%. Moreover, the growth is 42.1% in experiment [7], 80% in [8], 79.3% in [9] and 67.3% in [10].

On to `N#Cc1c(-c2ccccc2)cc(-c2ccccc2)n(CCC(=O)O)c1=O`, for which the growth in experiment [1] is 81.5%; in experiment [2] it was 14.7%; in experiment [3] it was 51.4%; in experiment [4], 58.9%; in experiment [5], 53%; in experiment [6] it was 67.4%. In addition, the growth is 37.3% in [7], 62.5% in experiment [8], 55.5% in experiment [9] and 25.5% in experiment [10].

As for `COc1cc(/C=C2\CN(S(=O)(=O)c3ccc(C)cc3)C/C(=C\c3cc(CN4CCOCC4)c(O)c(OC)c3)C2=O)cc(CN2CCOCC2)c1O`, the growth in experiment [1] is 29.1%; in [2], 10.4%; in experiment [3], -25.7% (active); in [4], 5.67% (active); in experiment [5], -87.3% (active); in experiment [6], 7.91% (active). Moreover, the growth in [7] was -34.1% (active); in experiment [8] it was -3.63% (active); in experiment [9] it was -28.6% (active); in [10], -40.5% (active).

As for `O=C1CSC(c2ccccc2O)N1c1nnc(Cn2ccnc2)o1` (stereo not given), the growth in experiment [1] was 80.9%; in [2] it was 43.5%; in [3], 101%; in [4], 61.6%; in experiment [5], 74.7%; in experiment [6], 55.7%. The growth in [7] is 20.7%; in [8], 55.6%; in [9], 78.7%; in experiment [10] it was 59.8%.

On to `CCOc1cc(/C=C/C(=O)C(C(=O)/C=C/c2ccc(OC(=O)CNc3nnc(C)s3)c(OCC)c2)C(=O)CNc2nnc(C)s2)ccc1OC(=O)CNc1nnc(C)s1`, for which the growth in experiment [1] is -68.7% (active); in experiment [2], -41.8% (active); in [3] it was -20.8% (active); in experiment [4], -36.9% (active); in experiment [5], -78.5% (active); in experiment [6], -16.4% (active). Moreover, the growth in [7] is -24.7% (active); in experiment [8], -54.5% (active); in [9] it was 15.3%; in experiment [10] it was -26.3% (active).

For the compound `COc1cc(-c2nc3sc4c(c3c(=O)[nH]2)CCCCCC4)cc(OC)c1OC`, the growth is 12.1% in experiment [1]; 5.92% (active) in experiment [2]; 25.6% in experiment [3]; 7.21% (active) in experiment [4]; 0.561% (active) in experiment [5]; 27.2% in [6]. Moreover, the growth was 13.7% in experiment [7], -5.36% (active) in [8], 63.7% in experiment [9] and 23.1% in [10].

Regarding `O=C(CC(C(=O)c1ccccc1)N1CCN(Cc2ccccc2)CC1)c1ccccc1` (stereo not given), the growth is 86.2% in experiment [1]; 19.5% in experiment [2]; 110% in experiment [3]; 96% in experiment [4]; 95% in experiment [5]; 106% in [6]. The growth was 109% in experiment [7], 93.8% in experiment [8], 93.7% in [9] and 77.9% in experiment [10].

On to `Cn1cc(NC(=O)Nc2cc(C(=O)O)n(C)c2)cc1C(=O)O`, for which the growth in experiment [1] was 121%; in experiment [2], 83.1%; in experiment [3], 89.1%; in experiment [4], 98.3%; in [5], 9.73% (active); in experiment [6], 122%. Further, the growth in [7] is 99.4%; in experiment [8] it was 103%; in experiment [9], 106%; in experiment [10], 108%.

Take `COc1cc(/C=C/C(=O)CC(=O)/C=C/c2ccc(OC(=O)CCNC34CC5CC(CC(C5)C3)C4)c(OC)c2)ccc1OC(=O)CCNC12CC3CC(CC(C3)C1)C2`: the growth in experiment [1] is -7.16% (active); in experiment [2], 7.62% (active); in [3], 38.6%; in experiment [4], 52.4%; in experiment [5], -37.7% (active); in experiment [6] it was 16.5%. In addition, the growth in experiment [7] is 51%; in [8] it was -18.2% (active); in experiment [9] it was 73.9%; in experiment [10], 16.5%.

The record behind these values is PubChem BioAssay (NCI).
